Assay outcomes (PubChem)
Compounds with a hit are over-represented: about 1.6% of the library has one in this group of screens.
p53ts 32C kill: cytotoxicity in p53ts cells at permissive temperature; H1299-p53A138V at 32C, ATP luminescence viability, 24 h; Potency, µM (top dose mostly 46.1 µM), inactives show at the highest dose activity change, negative = cytotoxicity, usual class: cytotoxic; 0.93% of 130,000 active; AID 924;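 further: potency means the concentration at half of the fitted maximal effect; 0% = DMSO and -100% = full killing by reference compound; nearly all actives have a fitted effect of over 55% in size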
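ATP-content luminescence (ATPlite) read-out after 24 h compound exposure at 32C in H1299-p53A138V cells (600/well). Tested up to 46 uM. Normalized to DMSO (0%) and 100 uM tamoxifen (100% killing); Hill-fit AC50.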
HBB splicing: alters splicing of the hemoglobin beta chain; HBB splicing reporter cell assay, activation; EGFP reporter with mutant IVS2-654 intron; response scale: normalised to 500 nM splice-correcting PNA; Potency, µM (highest dose often 46.1 µM), without a hit: top-dose activation, hits mostly activators; 0.06% of 65,000 active; AID 925; further: potency means the concentration at half of the fitted maximal effect; 0% is about no effect
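HeLa cells stably expressing EGFP interrupted by mutant beta-globin intron 2 (IVS2-654), 500/well in 2% FCS. Treated with compound for 2 days at 37C. Splicing correction scored as total well GFP intensity (488 nm excitation, 500-520 nm emission); 500 nM antisense PNA served as control.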
p53ts 39C kill: p53ts cell cytotoxicity, nonpermissive temperature; 1.5% of 130,000 active; Potency, µM (doses to about 46.1 µM), without a hit: top-dose activity change, negative = cell killing, usual class: cytotoxic; H1299-p53A138V viability at 39C, ATP luminescence, 24 h; AID 902; further: potency means the concentration at half of the fitted maximal effect; on the % scale 0 is the no-effect control and ±100 the full control effect; nearly all actives have a fitted effect of over 55% in size
Imprint erasure: genomic imprint erasure induction; 0.02% of 110,000 active; mouse ES Peg3-LacZ reporter, beta-gal luminescence, 40 h; Potency, µM (titrated, usually from 60.7 µM), inactives show at the highest dose activity change, positive = activation, usual class: activators; further: potency means the concentration at half of the fitted maximal effect
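Each well holds 300 Peg3LacZ-Neo (maternal) female ES cells incubated 40 h at 37C, 5% CO2. LacZ is measured by BetaGlo luminescence, with AC50 and maximum efficacy derived from dose-response curves.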
Ub-GFP proteasome: ubiquitin-GFP accumulation via proteasome inhibition; Potency, µM (series often up to 45.9 µM), without a hit: top-dose activation (GFP accumulation), hits mostly activators; 67,000 tested, under 10 active; Ubiquitin-GFP reporter cells, proteasome inhibition, GFP fluorescence; response scale: untreated = 0%, 10 µM MG-132 = 100%; AID 526; active means well fitted activation curve with a large enough effect, not every such curve was filed as active; inconclusive means small, poorly fitted or top-dose-only effect, or another doubt; inactive means no such curve, though single readings can be large or run the other way; further: potency means the concentration at half of the fitted maximal effect
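GFP accumulation read-out: laser plate cytometry counting ubiquitin(G76V)-GFP-expressing U2OS cells after 4 hr compound exposure at 37 °C. Titrations spanned 46 uM to 2.9 nM; 0% = basal, 100% = 10 uM MG-132; concentration-response curves fitted.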
GFP derepression: epigenetic modulators derepressing GFP locus in mouse cells. mouse C127i GFP locus derepression, cytometry, 30 h. Potency, µM (titrated, usually from 46.1 µM), for the others: at the top dose GFP derepression (activation). 0.09% of 68,000 active; further: % of control where 0% means no effect
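Locus derepression in mouse mammary C127i cells whose integrated CMV-GFP reporter is normally silent; GFP expression after 30 h compound treatment was quantified by counting fluorescent cells.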
* hit, by the source's call; ? = inconclusive; . = no result given; [ ] = remark or other dose. Unless noted, the call rests on the fitted dose curve; in most records, active means well fitted curve in the direction sought with a large enough effect; inconclusive means small, poorly fitted or top-dose-only effect, or another doubt; inactive means no such curve, though single readings can be large; an effect the other way counts as inactive or inconclusive.

SMILES	p53ts 32C kill	HBB splicing	p53ts 39C kill	Imprint erasure	Ub-GFP proteasome	GFP derepression
O=c1c(-c2cccs2)nc2cnc(N3CCNCC3)nc2n1-c1ccccc1	-22%	0%	-17%	.	2%	3%[9.22 µM]
Cc1ccc(CSc2ncc(Cl)c(C(=O)Nc3nc4ccc(C)cc4s3)n2)cc1	-2%	.	-14%	-11%[10.9 µM]	.	.
O=C(O)c1ccc(NC(=O)c2cc3ccccc3o2)cc1	7.9µM*	.	10µM*	-41%[10.9 µM]	.	.
Cc1cccc(CCNC(=O)c2ccc3c(c2)nc2n3CCCCC2)c1	13µM*	.	7.9µM*	-7%[10.9 µM]	.	.
CCc1cccc(NC(=O)CCS(=O)(=O)c2cccc3nonc23)c1	0%	0%	-12%	-11%	5%	0%
Cc1ccc(C(=O)Nc2ccc3c(c2)OCO3)o1	10µM*	1%[9.22 µM]	?	-85%	-8%	2%
Cc1ccc(CS(=O)(=O)c2ncc(Cl)c(C(=O)Nc3nc4ccc(C)cc4s3)n2)cc1	16µM*	.	13µM*	-26%[10.9 µM]	.	.
CC(=O)c1ccc(NC(=O)c2noc3c2CCCCC3)cc1	-17%	2%	-10%	-16%	-7%	-4%
Cc1nn2c(=O)cc(COC(=O)c3cccc(NC(=O)c4ccc(C(C)(C)C)cc4)c3)nc2s1	2.5µM*	.	2.5µM*	-12%[10.9 µM]	.	.
COc1ccc(OC)c(C2C(C(=O)c3ccco3)=C(O)C(=O)N2CCCN2CCOCC2)c1 (stereo not given)	.	.	.	.	.	4%[20.6 µM]
Nc1ccc2c3c(cccc13)CC2	.	.	.	.	.	13µM*
COc1ccc(-c2nc3cnc(Nc4cccc(OC)c4)nc3n(CCC#N)c2=O)cc1	-3%	?	-5%	.	?	5%[9.22 µM]
CC(C)c1cc(C(=O)Nc2ccc3c(c2)OCO3)no1	16µM*	-1%	?	-58%	3%	3%
O=C(Cn1c(=O)n(CCCS(=O)(=O)C2CCCCC2)c(=O)c2ccccc21)Nc1ccccc1C(F)(F)F	12%	.	9%	-3%[10.9 µM]	.	.
CN(C)C(=O)CSc1cccc2cccnc12	0%	-1%	-2%	-26%	-3%	?
CC(C)(C)C(=O)Nc1nc2nc(-c3ccccc3)cc(=O)n2[nH]1	-10%	.	-18%	-27%[10.9 µM]	.	.
O=c1c(-c2ccc(F)cc2)nc2cnc(N3CCNCC3)nc2n1-c1ccccc1	13µM*	1%	?	-30%	4%	-2%[9.22 µM]
COc1ccc(C2C(=O)c3ccccc3C2=O)c(OC)c1	7%	-1%	-11%	4%	3%	-3%
COc1cc2c(cc1OC)CN(C(=O)CC1CC3CCC1C3)CC2 (stereo not given)	10µM*	-1%	13µM*	-66%	9%	0%
COc1ccccc1NC(=O)c1c(NCc2ccc(C)o2)sc2c1CCC(C)C2 (stereo not given)	?	.	15%	-14%[10.9 µM]	.	.
COc1ccc(NC(=O)C2CCCN(c3nnc(C)c4c(C)n(-c5ccccc5)nc34)C2)cc1Cl (stereo not given)	?	.	10µM*	-15%[10.9 µM]	.	.
CCCCc1ccc(C(=O)c2c(N)c(C(=O)Nc3cccc(OC)c3)c3ccccn23)cc1	-6%	.	-6%	12%[10.9 µM]	.	.
CCC(C)OC(=O)/C(C#N)=C\c1ccc(-c2cccc(C(F)(F)F)c2)o1 (stereo not given)	1%	.	-4%	-9%[10.9 µM]	.	.
O=C(Nc1ccc2c(c1)OCO2)c1cccs1	?	0%	?	-78%	0%	-2%
CC(C)CCNC(=O)Cc1ccc(NC(=O)N2CCCCc3ccccc32)cc1	0%	.	-6%	-13%[10.9 µM]	.	.
SMILES	p53ts 32C kill	HBB splicing	p53ts 39C kill	Imprint erasure	Ub-GFP proteasome	GFP derepression
COc1ccc2cc(-c3nc4ccc(C(=O)O)cc4[nH]3)c(=O)oc2c1	1.6µM*	.	2.5µM*	-91%[10.9 µM]	.	.
Cc1ccccc1OCCCn1c(CCNC(=O)C2CCCCC2)nc2ccccc21	-11%	.	16µM*	-9%[10.9 µM]	.	.
COC(=O)c1ccc2c(=O)n(CCCCCC(=O)N3CCN(c4cc(Cl)ccc4C)CC3)c(=O)[nH]c2c1	6.3µM*	.	4µM*	-11%[10.9 µM]	.	.
Cc1ccc(S(=O)(=O)Nc2cccc(-c3ccc(N4CCCC4)nn3)c2)c(C)c1	7%	.	-5%	-8%[10.9 µM]	.	.
CCC(C(=O)NCCc1ccc(SC)cc1)n1nc(C)c2sc3ccccc3c2c1=O (stereo not given)	-3%	.	-9%	-10%[10.9 µM]	.	.
COc1ccc(-c2cn3cccnc3n2)cc1NC(=O)Nc1cc(C)ccc1C	16µM*	.	?	-19%[10.9 µM]	.	.
O=C(c1ccccc1)N(Cc1ccccc1)c1ccccn1	0%	0%[0.0738 µM]	4%	-11%	-1%[9.17 µM]	-2%
Cc1ccc(NC(=O)Cn2nnc3sc(-c4ccccc4)cc3c2=O)cc1Cl	8%	.	-23%	16%[10.9 µM]	.	.
Brc1ccc(-c2nc(N3CCN(c4ccccc4)CC3)c3ccccc3n2)cc1	3%	.	6%	?	.	.
COc1cc(NC(=O)CSc2nc(-c3cccs3)cc(C(F)(F)F)n2)cc(OC)c1OC	9%	.	-8%	-15%[10.9 µM]	.	.
COc1cccc(Nc2ncc3nc(-c4cccs4)c(=O)n(Cc4cccs4)c3n2)c1	-17%	13µM*	-17%	-3%	2%	0%[9.22 µM]
COc1ccc(C(=O)Nc2nnc(C)s2)cc1	13µM*	.	13µM*	-33%[10.9 µM]	.	.
CCOC(=O)Cc1c(C)nc2c(-c3cccc(Br)c3)c[nH]n2c1=O	?	-2%	13µM*	-30%	-13%	2%
COc1cccc2cc(C(=O)Nc3ccc(CC(=O)O)cc3)c(=O)oc12	5µM*	.	7.9µM*	-52%[10.9 µM]	.	.
COc1ccc(C(=O)Nc2cc(OC)ccc2OC)cc1	?	.	?	-13%	-1%	2%
O=C(COc1ccc(S(=O)(=O)NC2CCCCC2)cc1Cl)NCC1CCCO1 (stereo not given)	-4%	-5%	5%	-15%	0%	0%
O=C(Nc1cccc(-c2nnc(-c3ccccc3)o2)c1)c1ccc(Br)o1	?	-1%	25µM*	-23%	3%	-2%
COc1ccc(-n2c(C)cc(/C=N/Nc3nnc(C)n3N)c2C)cc1	?	.	10µM*	.	.	.
O=C(/C=C/c1ccc(OCc2ccccc2)cc1)c1cccs1	?	.	4%	-19%	.	.
CCOc1cccc2cc(-c3nc4ccc(C(=O)O)cc4[nH]3)c(=O)oc12	?	.	16µM*	-77%[10.9 µM]	.	.
CN1CCN(CC/C=C2/c3ccccc3Sc3ccc(S(=O)(=O)N(C)C)cc32)CC1	.	.	.	-9%	.	.
Cc1oc2ccc(O)c(CN(C)Cc3ccccc3)c2c1C(=O)Nc1cccc(C(F)(F)F)c1	14µM*	.	20µM*	-8%[10.9 µM]	.	.
